Most compounds without a hit are left out; they make up all but 2.4% or so of the library.
FEN1 inhibitor – human FEN1 inhibition. P39748. Recombinant FEN1 flap cleavage, fluorescence, 15 min. Potency, µM (top dose mostly 114 µM), inactives show at the highest dose activity change, negative = inhibition, most hits filed as inhibitors. hit rate 0.35% among 390,000. AID 588795; note: % is set by controls: 0 for no effect and ±100 for the full control effect; nearly all actives have a fitted effect of over 65% in size
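Potency values derive from four-parameter Hill fits of normalized qHTS data. The reaction used 10 nM FEN1 preincubated 15 min at room temperature with compound, then 50 nM DNA substrate, read at 0 and 15 min.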
Pol beta inh – inhibitors of human DNA polymerase beta. P06746. Pol beta primer extension/strand displacement, fluorescence kinetic. Potency, µM (doses to about 114 µM), inactives show at the highest dose activity change, negative = inhibition, hits mostly inhibitors. hit rate 1.3% among 340,000; note: % is set by controls: 0 for no effect and ±100 for the full control effect
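Values derive from four-parameter Hill fits of normalized kinetic data: reads at 0 and 10 min following addition of 50 nM substrate to 10 nM Pol beta preincubated 15 min with compound.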
POLI inh – blocks human DNA polymerase iota activity. AID 588590. hit rate 1% among 390,000. Pol iota fluorescent replication assay, 10 min. Potency, µM (doses to about 115 µM), for inactives: top-dose activity, negative = inhibition, actives largely listed as inhibitors
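Fluorescent replication assay read twice, at 0 min and 10 min after adding 50 nM (final) substrate. Enzyme (10 nM) and compounds were first incubated 15 min at room temperature; enzyme-free buffer wells were negative controls.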
POLH inh – DNA polymerase eta (human) inhibition. Q9Y253. recombinant Pol eta, fluorescent DNA replication assay. Potency, µM (top dose mostly 114 µM), for the others: top-dose activity change, negative = inhibition, actives largely listed as inhibitors. hit rate 1.2% among 390,000; note: % is set by controls: 0 for no effect and ±100 for the full control effect
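Pol eta (10 nM) was preincubated with compounds for 15 min at room temperature, after which fluorescent replication substrate (50 nM final) was added to start the reaction. Fluorescence was read kinetically at 0 and 10 min.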
POLK inh – blocks human DNA polymerase kappa activity; Q9UBT6; purified Pol kappa, fluorescent DNA synthesis assay, 10 min; Potency, µM (series often up to 107 µM), without a hit: at the highest dose activity, negative = inhibition, usual class: inhibitors; hit rate 0.53% among 400,000; AID 588579; note: % is set by controls: 0 for no effect and ±100 for the full control effect
Target sequence (Q9UBT6 whole entry, looked up): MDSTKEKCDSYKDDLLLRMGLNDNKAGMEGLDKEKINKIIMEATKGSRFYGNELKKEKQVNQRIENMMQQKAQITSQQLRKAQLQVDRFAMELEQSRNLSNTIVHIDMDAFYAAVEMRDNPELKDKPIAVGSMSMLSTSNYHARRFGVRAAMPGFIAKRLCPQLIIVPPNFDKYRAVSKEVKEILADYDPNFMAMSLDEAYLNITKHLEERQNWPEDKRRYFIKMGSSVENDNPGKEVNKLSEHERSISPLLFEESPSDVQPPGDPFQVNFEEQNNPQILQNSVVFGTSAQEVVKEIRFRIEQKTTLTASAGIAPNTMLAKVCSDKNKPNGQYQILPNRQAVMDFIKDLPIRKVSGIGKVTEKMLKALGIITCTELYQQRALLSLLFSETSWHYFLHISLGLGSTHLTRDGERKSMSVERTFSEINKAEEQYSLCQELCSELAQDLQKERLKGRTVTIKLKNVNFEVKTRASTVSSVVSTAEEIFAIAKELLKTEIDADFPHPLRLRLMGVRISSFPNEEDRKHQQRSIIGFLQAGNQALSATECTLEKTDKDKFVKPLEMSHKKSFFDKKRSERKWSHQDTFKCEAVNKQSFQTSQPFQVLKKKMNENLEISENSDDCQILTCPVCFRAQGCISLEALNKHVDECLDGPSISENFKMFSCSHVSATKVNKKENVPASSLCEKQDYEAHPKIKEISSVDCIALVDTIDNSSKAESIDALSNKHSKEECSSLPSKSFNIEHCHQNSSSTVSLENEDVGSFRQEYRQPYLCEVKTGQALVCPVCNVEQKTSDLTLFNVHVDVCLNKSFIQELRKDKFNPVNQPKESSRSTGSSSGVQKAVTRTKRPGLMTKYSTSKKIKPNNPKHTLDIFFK
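Enzyme at 10 nM met test compounds for 15 min at room temperature. Substrate addition (50 nM final) began the reaction, which was monitored by fluorescence at 0 and 10 min.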
WRN helicase inh-1 – blocks human WRN helicase; Q14191; WRN helicase unwinding, fluorescent forked duplex, kinetic; Potency, µM (series often up to 114 µM), for inactives: top-dose activity change, negative = inhibition, most hits filed as inhibitors; hit rate 0.46% among 360,000; AID 651768; note: % is set by controls: 0 for no effect and ±100 for the full control effect; nearly all actives have a fitted effect of over 55% in size
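Kinetic fluorescence helicase assay: unwinding of a quenched forked DNA duplex (100 nM final) with 2 mM ATP final raises red fluorescence (525/598 nm). Compounds sat 15 min at room temperature with 20 nM WRN beforehand.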
WRN helicase inh-2 – confirmation of human WRN helicase inhibitors; WRN helicase DNA unwinding, fluorescence kinetic; hit rate 63% among 610; shares compounds with WRN helicase inh-1; Potency, µM (series often up to 57.1 µM), for inactives: top-dose activity, negative = inhibition, most hits filed as inhibitors; note: nearly all actives have a fitted effect of over 65% in size
TO displacement – DNA binding via thiazole orange displacement. shares compounds with WRN helicase inh-1. thiazole orange DNA binding displacement, fluorescence. Potency, µM (top dose mostly 57.1 µM), for the others: top-dose activity change, negative = inhibition, hits mostly inhibitors. hit rate 10% among 610. AID 720499;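 note: drop in dye fluorescence marks compound binding to DNA; % is set by controls: 0 for no effect and ±100 for the full control effect; nearly all actives have a fitted effect of over 60% in size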
BLM helicase inh – counter-screen for WRN helicase inhibitors: human BLM helicase inhibition | Potency, µM (series often up to 57.1 µM), inactives show at the highest dose activity change, negative = inhibition, hits mostly inhibitors | Recombinant BLM helicase DNA unwinding, red fluorescence | shares compounds with WRN helicase inh-1 | hit rate 60% among 610; note: nearly all actives have a fitted effect of over 60% in size
* marks the source's active call; other numbers are inactive results; ? = inconclusive; · = not tested or not shown; ! = not confirmed by another sample; [ ] = dose if it differs, or a comment. Calls come from the whole dose curve; as a rule, active = well fitted curve in the direction sought with a large enough effect; inconclusive = small, poorly fitted or top-dose-only effect, or another doubt; inactive = no such curve, though single readings can be large; an effect the other way counts as inactive or inconclusive. Potency is the fitted concentration of half-maximal effect.

SMILES | FEN1 inhibitor | Pol beta inh | POLI inh | POLH inh | POLK inh | WRN helicase inh-1 | WRN helicase inh-2 | TO displacement | BLM helicase inh
CCOc1ccc2c(c1)c(=O)c(C(=O)c1ccc(CC)cc1)cn2CC(=O)Nc1cccc(Cl)c1 | 13% | 7% | -2% | -4% | -16% | · | · | · | ·
C/C=C/c1ccc(OCCCNC(C)CC)c(OC)c1 (centres undefined) | -14% | 0% | 9% | 7% | 0% | ? | 2% | -2% | 3%
CCOc1ccccc1NC(=O)c1ccc2c(c1)CCN2S(C)(=O)=O | 12% | 4% | -11% | -9% | -17% | · | · | · | ·
O=C(CN1C(=O)S/C(=C\c2ccc(O)c([N+](=O)[O-])c2)C1=O)Nc1ccc(N2CCOCC2)cc1 | 15% | 1% | -10% | 2% | -8% | -9% | · | · | ·
CN(C)c1ccc(/C=C/c2ccc3ccccc3[n+]2C)cc1 | 40µM* | 18µM* | 40µM*! | ? | 50µM* | 40µM* | 24µM* | 27µM* | 27µM*
Cc1csc2nc3cc(C(N)=O)ccc3c(=O)n12 | -4% | 1% | 18% | -13% | 12% | 1% | · | · | ·
Nn1c(SCC(=O)NCCN2C(=O)CSC2=O)nnc1-c1ccc(OC(F)F)cc1 | -1% | · | -4% | -5% | -16% | 4% | · | · | ·
Cc1ccc(NC(=O)Cn2c(-c3ccc4c(c3)OCO4)cn(-c3ccccc3)c2=O)cc1 | -3% | -2% | -5% | -5% | -4% | · | · | · | ·
COc1ccc(NC(=O)/C(Cl)=C(/Cl)S(=O)Cc2ccccc2)cn1 (centres undefined) | -18% | 19% | 32µM* | -16% | -12% | 32µM* | ? | -3% | -19%
CCc1nc(Nc2ccc(F)c(Cl)c2)c2c3c(sc2n1)CCCC3 | 0% | 3% | 11% | -18% | -5% | · | · | · | ·
CN(C)CCCN1C(=O)c2cc3ccccc3cc2C1=O | 1% | 25% | -14% | -3% | -12% | 1% | · | · | ·
Cc1cc(C)cc(N2C(=O)C3CC=CCC3C2=O)c1 (centres undefined) | 5% | -1% | 12% | -4% | -18% | 2% | · | · | ·
CC(O)(c1ccccc1)c1nc(-c2ccncc2)cs1 (centres undefined) | · | · | · | · | · | ? | ? | -27% | ?
COc1cc(/C=N/NC(=O)c2ccc3c(c2)OCCO3)c(Br)c(Br)c1O | ? | ? | ? | ? | 89µM* | ? | ? | -24% | ?
CO[C@H]1C[C@@H]2CC[C@@H](C)[C@@](O)(O2)C(=O)C(=O)N2CCCC[C@H]2C(=O)O[C@H]([C@H](C)C[C@@H]2CC[C@@H](OCCO)[C@H](OC)C2)CC(=O)[C@H](C)/C=C(\C)[C@@H](O)[C@@H](OC)C(=O)[C@H](C)C[C@H](C)/C=C/C=C/C=C/1C | · | · | · | · | -5%[19.4 µM] | · | · | · | ·
COc1cc(C(=O)Nc2nc3c(s2)Cc2c(Br)ccc(OC)c2-3)cc(OC)c1OC | -20% | 43% | 80% | · | -12% | · | · | · | ·
COc1cccc(-c2nc(N3CCN(C)CC3)c3ccccc3n2)c1 | · | · | · | · | 2%[60.1 µM] | · | · | · | ·
Cc1nn(CCCC(=O)NCc2ccccc2)c(=O)c2cc3sccc3n12 | -11% | ? | -3% | 3% | -9% | · | · | · | ·
O=C(C[n+]1ccncc1)c1ccc(Br)cc1 | 0% | · | 15% | · | -5% | · | · | · | ·
COC(=O)[C@@H](c1ccccc1Cl)N1CCc2sccc2C1 | · | · | · | · | 4%[19.4 µM] | · | · | · | ·
COc1ccc(-n2c(O)c(/C=N/NS(=O)(=O)c3ccc(C)cc3)c3ccccc3c2=O)cc1OC | -33% | ? | 40µM* | -16% | -18% | 40µM* | -23% | 175% | ?
COc1ccc(C(=O)Nc2ccc(-c3nnc4n3CCCCC4)cc2)cc1 | 18% | -19% | -14% | -5% | -18% | · | · | · | ·
CC1=C([N+](=O)[O-])C(c2ccc3c(c2)OCO3)N(C)C(=O)N1C (centres undefined) | -8% | -1% | 28% | -15% | -14% | ? | -6% | -1% | -13%

Screens: PubChem, National Center for Advancing Translational Sciences (NCATS)
